The subject of experiment [1] is Plasmodium falciparum Sir2 (PF13_0152, Sir2A). Briefly: Plasmodium falciparum Sir2A binding compounds – biochemical, small-molecule microarray, 635 nm fluorescence, primary screen (AID 1098).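 Also: score merges spot fluorescence intensity with its signal-to-noise ratio.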 The settings on record: fluorescence 635 nm, higher = more signal.
Experiment [2] can be described thus: probe aDKK1 binding to arrayed compounds – biochemical, biotinylated probe, 635/667 nm fluorescence, primary screen (AID 1099).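 Also: score merges 667nm spot fluorescence with signal to noise across triplicate slides.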 The settings on record: small-molecule microarray, higher = more signal.
Experiment [3] in a line: probe aCHRDL2 binding to arrayed compounds – biochemical, biotinylated probe, 635/667 nm fluorescence, primary screen (AID 1100). The settings on record: small-molecule microarray, higher = more signal.
Experiment [4] in a line: change in splice reporter luminescence, either direction, cell-based, HEK293, spliceosome inhibition project, primary screen (AID 1101).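 Also: HEK293 cells carrying a splicing-competent luciferase reporter gene; test concentration not given here.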 The settings on record: HEK293 splicing luciferase reporter, 24 h, higher = more signal, called active from +8 up or from −8 down. In general terms: In a reporter assay the amount or activity of a reporter protein is the signal.
Experiment [5] addresses Fibroblast growth factor 10 (Homo sapiens) (UniProt O15520). In words: compounds binding fibroblast growth factor 10 – biochemical, small-molecule microarray, 635 nm fluorescence, primary screen (AID 1102). The settings on record: FGF10 binding, fluorescence 635 nm, higher = more signal.
In experiment [6] the test system is glycogen synthase kinase-3 (GSK3A per assay name; protocol says GSK3B). Briefly: compounds binding glycogen synthase kinase-3 – biochemical, small-molecule microarray, 635 nm fluorescence, GSK3A, primary screen (AID 1103). Also: the record names both GSK3A and GSK3B. The settings on record: fluorescence 635 nm, higher = more signal.
Experiment [7] addresses Epidermal growth factor receptor (Homo sapiens) (UniProt P00533). Briefly: compounds binding epidermal growth factor receptor – biochemical, small-molecule microarray, 635 nm fluorescence, primary screen (AID 1104).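 Also: score merges 667 nm emission intensity with spot signal to noise over triplicate slides.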 The settings on record: EGFR binding, higher = more signal.
In experiment [8] the target is Follistatin-related protein 3 (Homo sapiens) (UniProt O95633). Briefly: compounds binding follistatin-related protein 3 – biochemical, small-molecule microarray, 635 nm fluorescence, primary screen (AID 1105).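 Also: score merges emission near 667 nm and signal to noise per printed spot across three slides.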 The settings on record: FSTL3 binding, higher = more signal.
Sequence of Follistatin-related protein 3 (Homo sapiens) (O95633 whole entry, looked up): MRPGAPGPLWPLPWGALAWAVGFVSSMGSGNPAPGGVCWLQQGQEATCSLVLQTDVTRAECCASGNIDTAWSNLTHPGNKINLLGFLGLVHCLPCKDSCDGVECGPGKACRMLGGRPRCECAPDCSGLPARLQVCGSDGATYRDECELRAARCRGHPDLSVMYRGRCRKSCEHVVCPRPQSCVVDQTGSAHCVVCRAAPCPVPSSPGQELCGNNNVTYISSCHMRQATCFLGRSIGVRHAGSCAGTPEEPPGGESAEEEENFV
The target of experiment [9] is Dickkopf-related protein 1 (Homo sapiens) (UniProt O94907). Briefly: small molecules binding DKK1 protein – biochemical, small-molecule microarray, 635 nm fluorescence scan, primary screen (AID 1106).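 Also: score merges emission near 667 nm with signal to noise over three replicate slides.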 The settings on record: higher = more signal.
Sequence of Dickkopf-related protein 1 (Homo sapiens) (O94907 whole entry, looked up): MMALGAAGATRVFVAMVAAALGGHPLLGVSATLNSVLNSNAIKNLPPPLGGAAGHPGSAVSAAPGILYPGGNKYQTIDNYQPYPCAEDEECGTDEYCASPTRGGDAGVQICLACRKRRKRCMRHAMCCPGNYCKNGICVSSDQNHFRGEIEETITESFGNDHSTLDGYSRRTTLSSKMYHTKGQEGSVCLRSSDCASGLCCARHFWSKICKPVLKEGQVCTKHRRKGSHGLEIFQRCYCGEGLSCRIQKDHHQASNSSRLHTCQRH
In experiment [10] the test system is Inhibin beta A chain (activin A). Briefly: small molecules binding activin A – biochemical, small-molecule microarray, 635 nm fluorescence scan, primary screen (AID 1107).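 Also: mouse activin A protein probed at 4.33 µg/mL on printed slides; score merges bound-protein fluorescence near 667 nm with spot signal-to-noise.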 The settings on record: INHBA, higher = more signal.
The test system of experiment [11] is Human papillomavirus type 1a protein E7 (residues 44-93). In words: small molecules binding HPV E7 44-93 – biochemical, small-molecule microarray, residues 44-93, 635 nm fluorescence, primary screen (AID 1108).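 Also: E7 fragment applied at 1 µg/mL in TBST for 1 h at 4 C; score combines spot fluorescence with its signal to noise ratio.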 The settings on record: fluorescence 635 nm, higher = more signal.
The nature of experiment [12]: hepatitis C replication reporter changes, two-sided – Huh7 cells, luciferase reporter, HCV replication inhibitor project, primary screen (AID 1109).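 Also: huh7 hepatoma cells harbouring a luciferase neomycin HCV replicon reporter; luciferase luminescence as measure of HCV replicon replication; test concentration not given here.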 The settings on record: Huh7 HCV replicon luciferase reporter, 48 h; higher = more signal.
Experiment [13] deals with Left-right determination factor 2 (Homo sapiens) (UniProt O00292). Briefly: small molecules binding LEFTY2 protein – biochemical, small-molecule microarray, 635 nm fluorescence scan, primary screen (AID 1110). The settings on record: higher = more signal.
Sequence of Left-right determination factor 2 (Homo sapiens) (O00292 whole entry, looked up): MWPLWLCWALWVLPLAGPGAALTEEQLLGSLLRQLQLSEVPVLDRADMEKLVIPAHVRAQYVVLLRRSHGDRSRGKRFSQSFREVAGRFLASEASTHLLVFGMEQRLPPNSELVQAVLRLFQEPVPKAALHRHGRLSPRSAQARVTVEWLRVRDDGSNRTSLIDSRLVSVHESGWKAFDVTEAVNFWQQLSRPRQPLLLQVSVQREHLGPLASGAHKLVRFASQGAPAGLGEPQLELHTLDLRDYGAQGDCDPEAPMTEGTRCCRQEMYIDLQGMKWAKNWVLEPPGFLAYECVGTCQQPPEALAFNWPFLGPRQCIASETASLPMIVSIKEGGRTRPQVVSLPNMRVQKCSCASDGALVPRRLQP
The target in experiment [14] is Calmodulin-1 (Homo sapiens) (UniProt P0DP23). In words: small molecules binding calmodulin-1 with EGTA – biochemical, small-molecule microarray, Cy5-labelled CALM1, profiling panel (AID 1111).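 Also: labelled calmodulin applied in Tris saline Tween buffer holding calcium plus EGTA and DTT.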 The settings on record: Cy5-CALM1 binding fluorescence, higher = more signal.
Experiment [15] shares this target. Briefly: small molecules binding Ca-loaded calmodulin-1 – biochemical, small-molecule microarray, Cy5-labelled CALM1, plus calcium, artefact control for SMM control-protein annotation, profiling panel (AID 1112).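 Also: score merges spot fluorescence with signal to noise from triplicate slides.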 The settings on record: Cy5-CALM1 binding fluorescence, higher = more signal.
Experiment [16] in a line: probe aWnt5a binding to arrayed compounds – biochemical, biotinylated probe, 635/667 nm fluorescence, primary screen (AID 1113).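 Also: score merges 667 nm fluorescence intensity with signal-to-noise per printed feature.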 The settings on record: small-molecule microarray, higher = more signal.
Experiment [17] can be described thus: probe aShh binding to arrayed compounds – biochemical, biotinylated probe, 635/667 nm fluorescence, primary screen (AID 1114).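 Also: probe is biotin-labelled aShh protein from a stem cell growth factor screen; measures binding of labelled protein to compounds printed on the slide; score merges feature fluorescence at 667 nm with signal-to-noise.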 The settings on record: small-molecule microarray, higher = more signal.
Experiment [18] can be described thus: probe aNog binding to arrayed compounds – biochemical, biotinylated probe, 635/667 nm fluorescence, primary screen (AID 1115).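 Also: probe is biotinylated aNog protein used at 0.15 µg/mL for 1 h at 4 C; z-score combines 667 nm fluorescence of each spot with its signal to noise.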 The settings on record: small-molecule microarray, higher = more signal.
Experiment [19] concerns the target Torsin-1A-interacting protein 1 (Homo sapiens) (UniProt Q5JTV8). Briefly: compound microarray binding of lysate hLAP1 – cell lysate, small-molecule microarray, COS7 lysate, 635/667 nm fluorescence, primary screen (AID 1116). The settings on record: 635 nm fluorescence, higher = more signal.
Experiment [20] has as its target Alpha-bungarotoxin (Bungarus multicinctus) (UniProt P60615). Briefly: compounds binding labelled alpha-BTX control protein – biochemical, small-molecule microarray, Alexa647 label, 635/667 nm fluorescence, artefact control for SMM control protein annotation, profiling panel (AID 1117). The settings on record: alpha-BTX-A647 binding fluorescence, higher = more signal.

Each structure is given as a SMILES string. Active and inactive are the calls of the source.

Sequence of Fibroblast growth factor 10 (Homo sapiens) (O15520 whole entry, looked up): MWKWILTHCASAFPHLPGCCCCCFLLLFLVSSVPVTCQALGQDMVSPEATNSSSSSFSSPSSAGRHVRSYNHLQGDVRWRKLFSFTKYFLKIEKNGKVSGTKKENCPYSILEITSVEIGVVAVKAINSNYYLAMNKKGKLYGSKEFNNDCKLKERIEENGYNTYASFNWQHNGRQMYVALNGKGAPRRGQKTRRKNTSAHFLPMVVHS
Sequence of Alpha-bungarotoxin (Bungarus multicinctus) (P60615 whole entry, looked up): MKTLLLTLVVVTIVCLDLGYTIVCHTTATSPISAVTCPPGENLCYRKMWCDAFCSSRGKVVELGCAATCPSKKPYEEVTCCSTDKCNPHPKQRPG
Sequence of Torsin-1A-interacting protein 1 (Homo sapiens) (Q5JTV8 whole entry, looked up): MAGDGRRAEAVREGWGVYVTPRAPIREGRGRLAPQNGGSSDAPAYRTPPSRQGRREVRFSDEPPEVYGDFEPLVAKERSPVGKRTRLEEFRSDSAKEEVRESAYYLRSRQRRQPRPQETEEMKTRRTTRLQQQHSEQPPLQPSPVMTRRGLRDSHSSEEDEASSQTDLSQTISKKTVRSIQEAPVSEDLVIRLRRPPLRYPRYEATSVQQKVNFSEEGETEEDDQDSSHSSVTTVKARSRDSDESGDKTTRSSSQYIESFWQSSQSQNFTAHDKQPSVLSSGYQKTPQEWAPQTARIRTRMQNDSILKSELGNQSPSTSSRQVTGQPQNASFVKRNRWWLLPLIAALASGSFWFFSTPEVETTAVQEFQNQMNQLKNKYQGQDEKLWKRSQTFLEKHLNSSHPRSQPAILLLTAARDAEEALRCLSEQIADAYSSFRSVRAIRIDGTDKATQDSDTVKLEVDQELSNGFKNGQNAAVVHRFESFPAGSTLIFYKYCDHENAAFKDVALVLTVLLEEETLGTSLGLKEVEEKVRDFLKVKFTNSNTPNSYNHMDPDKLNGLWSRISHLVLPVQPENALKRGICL
Sequence of Epidermal growth factor receptor (Homo sapiens) (P00533 whole entry, looked up): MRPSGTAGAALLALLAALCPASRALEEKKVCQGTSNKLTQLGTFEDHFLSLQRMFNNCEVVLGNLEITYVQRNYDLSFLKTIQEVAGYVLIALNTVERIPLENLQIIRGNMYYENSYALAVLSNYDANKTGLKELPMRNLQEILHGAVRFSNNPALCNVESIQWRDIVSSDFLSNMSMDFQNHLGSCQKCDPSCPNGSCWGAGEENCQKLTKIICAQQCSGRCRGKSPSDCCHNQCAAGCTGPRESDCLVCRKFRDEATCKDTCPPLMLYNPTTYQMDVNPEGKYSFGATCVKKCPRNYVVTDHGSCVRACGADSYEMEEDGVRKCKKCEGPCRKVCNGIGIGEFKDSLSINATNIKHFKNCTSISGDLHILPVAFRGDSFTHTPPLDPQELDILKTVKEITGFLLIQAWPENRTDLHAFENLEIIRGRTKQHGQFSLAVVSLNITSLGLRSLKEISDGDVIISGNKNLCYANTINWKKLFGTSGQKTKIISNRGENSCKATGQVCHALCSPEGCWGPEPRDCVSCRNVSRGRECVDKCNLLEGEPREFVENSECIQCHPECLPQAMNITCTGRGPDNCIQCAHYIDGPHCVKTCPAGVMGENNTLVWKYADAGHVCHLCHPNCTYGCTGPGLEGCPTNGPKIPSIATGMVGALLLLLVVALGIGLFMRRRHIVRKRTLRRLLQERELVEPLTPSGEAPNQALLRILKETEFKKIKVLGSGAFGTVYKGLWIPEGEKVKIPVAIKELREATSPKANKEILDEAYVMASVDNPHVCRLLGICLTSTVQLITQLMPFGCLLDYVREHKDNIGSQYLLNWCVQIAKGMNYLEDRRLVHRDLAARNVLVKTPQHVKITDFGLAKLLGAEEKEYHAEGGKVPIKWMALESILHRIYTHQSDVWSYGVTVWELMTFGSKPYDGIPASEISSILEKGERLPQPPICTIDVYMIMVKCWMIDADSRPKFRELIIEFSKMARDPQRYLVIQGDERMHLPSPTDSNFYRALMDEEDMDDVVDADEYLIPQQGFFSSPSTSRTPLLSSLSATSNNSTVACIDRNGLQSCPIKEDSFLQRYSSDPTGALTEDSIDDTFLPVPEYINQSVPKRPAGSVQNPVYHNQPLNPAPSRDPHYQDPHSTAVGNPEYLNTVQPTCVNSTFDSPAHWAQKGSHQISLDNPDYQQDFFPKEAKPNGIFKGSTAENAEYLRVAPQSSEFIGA

Turning to `CO[C@H]1COC(=O)CC=C[C@@H](C)COC(=O)[C@@H](C)NC(=O)CC=C[C@@H]1C`, the composite z-score in experiment [1] is 1.35; in experiment [2] it was -0.954; in experiment [3] it was -1.84; in [5], 0.567; in experiment [6], 0.967; in experiment [7], 1.39. Also, the composite z-score was 1.45 in experiment [8]; 2.01 in experiment [9]; -0.529 in experiment [10]; -0.291 in experiment [11]; 1.6 in [13]; -3.42 in experiment [14]. In addition, the composite z-score is -3.57 in experiment [15]; -0.307 in experiment [16]; 0.238 in [17]; -0.139 in experiment [18]; -0.229 in experiment [19]; -0.706 in [20]. In addition, the figures for the z-score in experiment [4] and in experiment [12] were -2.81 (inactive) and 0.325, respectively.

For `C=CC[C@@]1(C(=O)NCC(O)CO)N=C(c2ccc(OCCCO)cc2)O[C@@H]1c1ccccc1CN=[N+]=[N-]` (stereo not given in full), the composite z-score in [1] is 1.52; in experiment [2], -0.0775; in experiment [3], 1.08; in experiment [5], 0.0349; in [6], -1.33; in experiment [7], -0.83. In addition, the composite z-score in experiment [8] is -0.884; in experiment [9] it was -1.45; in experiment [10], 0.242; in experiment [11], 1.43; in [13] it was -1.44; in [14], 0.778. Moreover, the composite z-score in experiment [15] is -0.0262; in [16], -0.119; in experiment [17] it was 0.261; in [18], 0.824; in experiment [19] it was 2.6; in experiment [20], 0.0177. In addition, the results for the z-score in experiment [4] and in [12] were -0.155 (inactive) and -1.11, respectively.

As to `CCCCCCc1nc(C2CC2)c(C)c2c1[Si](C(C)C)(C(C)C)OC2`, the composite z-score in experiment [1] is -0.192; in [2], -0.124; in experiment [3], 0.109; in experiment [5] it was -0.391; in experiment [6] it was -0.562; in [7] it was 0.138. For the same molecule, the composite z-score in experiment [8] is -0.127; in experiment [9], 0.438; in experiment [10], 1.54; in [11], -0.497; in [13] it was -0.127; in [14], -0.682. Also, the composite z-score in experiment [15] is -0.111; in experiment [16], -0.124; in experiment [17], -0.0146; in experiment [18] it was -0.353; in experiment [19] it was -0.147; in [20] it was 0.342. Further, the z-score in experiment [4] was -3.06 (inactive); in experiment [12], 0.127.

Turning to `CCCCCCc1nc(-c2cc(C)c(OC)c(C)c2)cc2c1[Si](C(C)C)(C(C)C)O[C@H]2c1ccccc1`, the composite z-score in experiment [1] is -0.717; in [2] it was -0.268; in experiment [3] it was 0.122; in [5], -0.915; in experiment [6], -0.849; in experiment [7], -0.394. Moreover, the composite z-score is -0.677 in experiment [8]; -0.302 in experiment [9]; 0.621 in [10]; -0.57 in experiment [11]; -0.607 in [13]; -0.482 in experiment [14]. In addition, the composite z-score in [15] is 0.244; in experiment [16], -0.197; in experiment [17], 0.0278; in [18], -0.0755; in experiment [19] it was -0.872; in experiment [20], 0.117. The z-score in [4] was 0.399 (inactive); in experiment [12] it was 0.115.

As to `CC(C)(C)OC(=O)CC[C@]1(C(=O)NCCN2CCOCC2)N=C(c2ccc(OCCCO)cc2)O[C@H]1c1ccccc1CN=[N+]=[N-]`, the composite z-score was 0.639 in [1]; 0.626 in experiment [2]; 0.777 in experiment [3]; -0.0042 in experiment [5]; 0.813 in experiment [6]; -0.243 in experiment [7]. Further, the composite z-score in experiment [8] is -0.49; in [9] it was -0.663; in experiment [10], 0.82; in experiment [11] it was 0.309; in experiment [13] it was 0.0415; in experiment [14], 1.12. The composite z-score in experiment [15] was 0.608; in [16], -0.0944; in experiment [17], 0.0469; in experiment [18], 0.816; in [19], 2.12; in experiment [20], 2.01. The z-score in experiment [4] is -1.59 (inactive); in [12] it was -1.77.

With `O=C1C[C@@](C(=O)NC2CC2)(c2ccc([N+](=O)[O-])cc2)[C@@H](c2ccc(CO)cc2I)N1CC12CC3CC(CC(C3)C1)C2`, the composite z-score in experiment [1] is 0.841; in experiment [2], -0.0788; in experiment [3], -0.52; in experiment [5], 1.23; in [6], 0.968; in [7], 0.282. Also, the composite z-score is 0.991 in experiment [8]; 0.266 in [9]; -0.22 in experiment [10]; 1.37 in experiment [11]; 0.672 in [13]; 0.266 in experiment [14]. Further, the composite z-score in [15] was -0.151; in [16], 0.0644; in experiment [17], 0.574; in experiment [18] it was -0.0719; in experiment [19] it was 0.626; in [20] it was 0.905. Further, the values for the z-score in experiment [4] and in experiment [12] were -1.11 (inactive) and -3.45, respectively.

(Values after PubChem BioAssay.)
